Assay results taken from PubChem BioAssay (NCATS).
“And” between values parts separate entries of the source, which are not always exact repeats. Equal values may be shown once. Inconclusive results are not listed. The source made the active and inactive calls. Calls follow the shape of the dose curve; as a rule, active = well fitted curve in the direction sought with a large enough effect; inconclusive = small, poorly fitted or top-dose-only effect, or another doubt; inactive = no such curve, though single readings can be large; an effect the other way counts as inactive or inconclusive.

Assays:
CAOV3 = test: Primary qHTS to identify gynecologic anti-cancer compounds using libraries of approved drugs and bioactive compounds (AID 1345084); conditions: Gynecologic cancer cell panel viability, ATPlite luminescence, 48 h; series mostly up to 57.5 µM; also: nearly all actives have a fitted effect of over 55% in size
Summary of the method: (§1)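 In this quantitative HTS, cell killing is estimated from loss of ATP-dependent luciferase light. Cells see five compound concentrations over a 48 h exposure.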

CASKI = test: as above; conditions: Gynecologic cancer cell panel viability, ATPlite luminescence, 48 h; series mostly up to 57.5 µM
Summary of the method: as §1

Es-2 = test: as above; conditions: Gynecologic cancer cell panel viability, ATPlite luminescence, 48 h; series mostly up to 57.5 µM
Summary of the method: as §1

HeLa = test: as above; conditions: Gynecologic cancer cell panel viability, ATPlite luminescence, 48 h; series mostly up to 57.5 µM
Summary of the method: as §1

Hek293T = test: as above; conditions: Gynecologic cancer cell panel viability, ATPlite luminescence, 48 h, control line for the selectivity index; series mostly up to 57.5 µM
Summary of the method: as §1

JEG-3 = test: as above; conditions: Gynecologic cancer cell panel viability, ATPlite luminescence, 48 h; series mostly up to 57.5 µM
Summary of the method: as §1

OV90 = test: as above; conditions: Gynecologic cancer cell panel viability, ATPlite luminescence, 48 h; series mostly up to 57.5 µM
Summary of the method: as §1

PA-1 = test: as above; conditions: Gynecologic cancer cell panel viability, ATPlite luminescence, 48 h; series mostly up to 57.5 µM
Summary of the method: as §1

SKOV3 = test: as above; conditions: Gynecologic cancer cell panel viability, ATPlite luminescence, 48 h; series mostly up to 57.5 µM
Summary of the method: as §1

Tov-21-G = test: as above; conditions: Gynecologic cancer cell panel viability, ATPlite luminescence, 48 h; series mostly up to 57.5 µM
Summary of the method: as §1

Tov112D = test: as above; conditions: Gynecologic cancer cell panel viability, ATPlite luminescence, 48 h; series mostly up to 57.5 µM
Summary of the method: as §1

[1] = Drug repurposing screens with cells derived from glioblastoma tumor samples (AID 1345199); conditions: GBM patient neurospheres viability, ATP luminescence, 48 h; also: nearly all actives have a fitted effect of over 40% in size; also: potency is read from the fitted curve at half-maximal effect
Summary of the method: (§2)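 Primary testing used CD133+ neurospheres from four GBM patients, seven concentrations, 48 h exposure and ATP-based viability; confirmation added three slower-growing patient lines.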

astro = test: as above; conditions: viability, ATP luminescence, 48 h; series mostly up to 45.9 µM
Summary of the method: as §2

[2] = at 45.9 µM (top of the series), tumour line B
[3] = at 45.9 µM (top of the series), tumour line D
[4] = at 46 µM (top of the series), tumour line A
[5] = at 46.1 µM (top of the series), tumour line C
[6] = at 21.2 µM (top of the series), tumour line B
[7] = at 21.2 µM (top of the series), tumour line D
[8] = at 20 µM (top of the series), tumour line C
[9] = at 21.3 µM (top of the series), tumour line A
% is scaled to controls: 0 for no effect and ±100 for the full control effect.

COc1cc(OC)cc(OC)c1
inactive: Potency (CAOV3) | Potency (CASKI) | Potency (Es-2) | Potency (HeLa) | Potency (Hek293T) | Potency (JEG-3) | Potency (OV90) | Potency (PA-1) | Potency (SKOV3) | Potency (Tov-21-G) | Potency (Tov112D) | activity, negative = cell killing [1, 2] -3.53% | activity, negative = cell killing [1, 3] 7.76% | activity, negative = cell killing [1, 4] -12.5% | activity, negative = cell killing [1, 5] -1.01%

OC[C@@H](O)[C@@H](O[C@@H]1O[C@H](CO)[C@H](O)[C@H](O)[C@H]1O)[C@H](O)[C@@H](O)CO
inactive: Potency (CAOV3) | Potency (CASKI) | Potency (Es-2) | Potency (HeLa) | Potency (Hek293T) | Potency (JEG-3) | Potency (OV90) | Potency (PA-1) | Potency (SKOV3) | Potency (Tov-21-G) | Potency (Tov112D) | activity, negative = cell killing [1, 2] -6.48% | activity, negative = cell killing [1, 3] -4.42% | activity, negative = cell killing [1, 4] -40.2% | activity, negative = cell killing [1, 5] -3.02%

Cc1nc2n(c(=O)c1CCN1CCC(c3noc4cc(F)ccc34)CC1)CCC[C@H]2O
active: Potency ([1]; tumour line A) 15.8 µM
inactive: Potency (CAOV3) | Potency (CASKI) | Potency (Es-2) | Potency (HeLa) | Potency (Hek293T) | Potency (JEG-3) | Potency (OV90) | Potency (PA-1) | Potency (SKOV3) | Potency (Tov-21-G) | Potency (Tov112D) | activity, negative = cell killing [1, 2] -11% | activity, negative = cell killing [1, 3] -35.1% | activity, negative = cell killing [1, 5] -8.74%

NC[C@H]1O[C@H](O[C@H]2[C@H](O[C@@H]3O[C@H](CO)[C@@H](O)[C@H]3O)C(O)[C@H](N)C[C@@H]2N)[C@H](N)[C@@H](O)[C@@H]1O (stereo partly drawn)
inactive: activity change, negative = cytotoxicity (CAOV3) -25.7% [at 11.6 µM] | activity change, negative = cytotoxicity (CASKI) 15.2% [at 11.6 µM] | activity change, negative = cytotoxicity (Es-2) -3.21% [at 11.6 µM] | activity change, negative = cytotoxicity (HeLa) 8.62% [at 11.6 µM] | activity change, negative = cytotoxicity (Hek293T) -5.51% [at 11.6 µM] | activity change, negative = cytotoxicity (JEG-3) -0.299% [at 11.6 µM] | activity change, negative = cytotoxicity (OV90) 0.648% [at 11.6 µM] | activity change, negative = cytotoxicity (PA-1) 6.06% [at 11.6 µM] | activity change, negative = cytotoxicity (SKOV3) -1.1% [at 11.6 µM] | activity change, negative = cytotoxicity (Tov-21-G) 9.27% [at 11.6 µM] | activity change, negative = cytotoxicity (Tov112D) 13.5% [at 11.6 µM] | activity, negative = cell killing [1, 6] -5.37% | activity, negative = cell killing [1, 7] 0.454%

CC1=C(C(=O)OC(C)C)C(c2cccc([N+](=O)[O-])c2)C(C(=O)OC2CN(C(c3ccccc3)c3ccccc3)C2)=C(N)N1 (stereo not drawn)
inactive: Potency (CAOV3) | Potency (CASKI) | Potency (Es-2) | Potency (HeLa) | Potency (Hek293T) | Potency (JEG-3) | Potency (OV90) | Potency (PA-1) | Potency (SKOV3) | Potency (Tov-21-G) | Potency (Tov112D)

Cc1ccnc(NS(=O)(=O)c2ccc(N)cc2)n1
inactive: Potency (CAOV3) | Potency (CASKI) | Potency (Es-2) | Potency (HeLa) | Potency (Hek293T) | Potency (JEG-3) | Potency (OV90) | Potency (PA-1) | Potency (SKOV3) | Potency (Tov-21-G) | Potency (Tov112D) | activity, negative = cell killing [1, 8] -10.2% | activity, negative = cell killing [1, 6] -5.77% | activity, negative = cell killing [1, 7] -5.49% | activity, negative = cell killing [1, 9] -16.8%

C=C1C(=C/C=C2\CCC[C@]3(C)[C@@H]([C@H](C)/C=C/[C@@H](O)C4CC4)CC[C@@H]23)C[C@@H](O)C[C@@H]1O
inactive: Potency (CAOV3) | Potency (CASKI) | Potency (Es-2) | Potency (HeLa) | Potency (Hek293T) | Potency (JEG-3) | Potency (OV90) | Potency (PA-1) | Potency (SKOV3) | Potency (Tov-21-G) | Potency (Tov112D)

NC(=O)CC[C@@H]1NC(=O)[C@H](Cc2ccccc2)NC(=O)[C@H](Cc2ccc(O)cc2)NC(=O)CCSSC[C@@H](C(=O)N2CCC[C@H]2C(=O)N[C@@H](CCCN=C(N)N)C(=O)NCC(N)=O)NC(=O)[C@H](CC(N)=O)NC1=O
inactive: Potency (CAOV3) | Potency (CASKI) | Potency (Es-2) | Potency (HeLa) | Potency (Hek293T) | Potency (JEG-3) | Potency (OV90) | Potency (PA-1) | Potency (SKOV3) | Potency (Tov-21-G) | Potency (Tov112D) | activity, negative = cell killing [1, 2] -2.8% and 1.21% | activity, negative = cell killing [1, 3] -7.07% and -4.13% | activity, negative = cell killing [1, 4] -24.9% and -29% | activity, negative = cell killing [1, 5] -17.6% and 1.07%

N[C@H](Cc1c[nH]c2ccccc12)C(=O)O
active: Potency ([1]; tumour line B) 35.5 µM
inactive: Potency (CAOV3) | Potency (CASKI) | Potency (Es-2) | Potency (HeLa) | Potency (Hek293T) | Potency (JEG-3) | Potency (OV90) | Potency (PA-1) | Potency (SKOV3) | Potency (Tov-21-G) | Potency (Tov112D) | activity, negative = cell killing [1, 4] 21.7% | activity, negative = cell killing [1, 5] 0.799%

NC(=O)c1cc[n+](CC2=C(C(=O)[O-])N3C(=O)[C@@H](NC(=O)Cc4cccs4)[C@H]3SC2)cc1
inactive: Potency (CAOV3) | Potency (CASKI) | Potency (Es-2) | Potency (HeLa) | Potency (Hek293T) | Potency (JEG-3) | Potency (OV90) | Potency (PA-1) | Potency (SKOV3) | Potency (Tov-21-G) | Potency (Tov112D) | activity, negative = cell killing [1, 8] -2.18% | activity, negative = cell killing [1, 6] -10.7% | activity, negative = cell killing [1, 7] -13.1% | activity, negative = cell killing [1, 9] -27.6% | Potency (astro)

NC(CS)C(=O)O (stereo not drawn)
inactive: Potency (CAOV3) | Potency (CASKI) | Potency (Es-2) | Potency (HeLa) | Potency (Hek293T) | Potency (JEG-3) | Potency (OV90) | Potency (PA-1) | Potency (SKOV3) | Potency (Tov-21-G) | Potency (Tov112D) | activity, negative = cell killing [1, 2] -9.5% | activity, negative = cell killing [1, 3] -0.348% | activity, negative = cell killing [1, 4] -20.7% | activity, negative = cell killing [1, 5] -17% | Potency (astro)

CC(Cc1ccccc1)(NC(=O)CN)c1ccccc1 (stereo not drawn)
active: Potency ([1]; tumour line A) 20 µM
inactive: Potency (CAOV3) | Potency (CASKI) | Potency (Es-2) | Potency (HeLa) | Potency (Hek293T) | Potency (JEG-3) | Potency (OV90) | Potency (PA-1) | Potency (SKOV3) | Potency (Tov-21-G) | Potency (Tov112D) | activity, negative = cell killing [1, 2] -9.21% | activity, negative = cell killing [1, 3] 3.89% | activity, negative = cell killing [1, 5] -26.6% | Potency (astro)

Cc1c(F)c(N2CCNC(C)C2)cc2c1c(=O)c(C(=O)O)cn2C1CC1 (stereo not drawn)
inactive: Potency (CAOV3) | Potency (CASKI) | Potency (Es-2) | Potency (HeLa) | Potency (Hek293T) | Potency (JEG-3) | Potency (OV90) | Potency (PA-1) | Potency (SKOV3) | Potency (Tov-21-G) | Potency (Tov112D) | activity, negative = cell killing [1, 2] -3.48% | activity, negative = cell killing [1, 3] 3.74% | activity, negative = cell killing [1, 4] -33% | activity, negative = cell killing [1, 5] -2.18% | Potency (astro)
